Test results as given in PubChem BioAssay (Tox21).
“And” between values parts separate entries of the source, which are not always exact repeats. Identical values can stand only once. Inconclusive results are not listed. Entries that show only a call come without a potency. The source made the active and inactive calls. Calls come from the whole dose curve; as a rule, active = well fitted cell-killing curve with a large enough effect in the repeat runs; inconclusive = weak or mixed curves, or effect the other way; inactive = flat fitted curve, though single readings scatter.

Test: Nuclear factor erythroid 2-related factor 2/antioxidant responsive element (Nrf2/ARE) small molecule agonists: qHTS cell viability counter screen in human keratinocytes (AID 1919968); note: nearly all actives have a fitted effect of over 55% in size
Conditions: KeratinoSens HaCaT ARE cells viability, CellTiter-Fluor, 24 h; series mostly up to 92.4 µM
Description: U.S. Tox21 Program National Center for Advancing Translational Sciences [NCATS] Division of Preclinical Innovation [DPI] U.S. Environmental Protection Agency [EPA] National Institutes of Environmental Health Sciences [NIEHS] National Toxicology Program [NTP] U.S. Food and Drug Administration [FDA] Tox21 Assay Overview: Oxidative stress has been implicated in the pathogenesis of a variety of diseases ranging from cancer to neurodegeneration. The antioxidant response element (ARE) signaling pathway plays an important role in the amelioration of oxidative stress. The KeratinoSens (Givaudan, Switzerland) is an in vitro test method which quantifies luciferase induction as a measure of activation of Keap1-Nrf2-antioxidationt/electrophile response element (ARE) dependant pathway in HaCaT human keratinocytes stably transfected with a selectable plasmid. The KeratinoSens assay is a cell-based assay with a reporter cell line to detect potential skin sensitizers by their ability to induce the Nrf2/ARE-response. The activation of the report gene under culture conditions can be detected by ONE-Glo Luciferase Assay System (Promega, Madison, WI). This cell line has been used to screen the Tox21 10K compound library to identify agonists that induce oxidative stress. The cytotoxicity of the Tox21 compound library against the KS-ARE cell line was tested in parallel by measuring the cell viability using CellTiter- Fluor assay system (Promega, Madison, WI) in the same wells.
Tox21 Assay Protocol Summary: HaCaT derived cell line KeratinoSens were dispensed at 1,500 cells/5uL/well in 1536-well white wall/solid bottom plates using a Multidrop Combi (ThermoFisher Scientific, Waltham, MA) dispenser. After the assay plates were incubated at 37 C/5% CO2 for 5 h, 23 nL of compounds dissolved in DMSO, positive controls or DMSO only was transferred to the assay plate by a pintool workstation (Kalypsys, San Diego, CA). The plates were incubated at 37 C/5% CO2 for 23 h, followed by addition of 1uL/well of CellTiter-Fluor reagent into the assay plates using a Flying Reagent Dispenser (Aurora Discovery, San Diego, CA) for cell viability readout that measures cytotoxicity. After 1 h incubation at 37 C/5% CO2 the fluorescence intensity was measured using a ViewLux (PerkinElmer, Shelton, CT) plate reader.
Potency is the fitted concentration of half-maximal effect.

Structure (SMILES) | Potency
Cc1ccc(S(=O)(=O)NC(=O)NN2CCCCCC2)cc1 | inactive
O=C(O)CCCC[C@@H]1SC[C@@H]2NC(=O)N[C@@H]21 | inactive
O=[N+]([O-])c1cc(C(F)(F)F)ccc1Cl | inactive
CCC(C)OC(=O)c1ccc(O)cc1 (stereo not given) | inactive
CCCCC1C(=O)N(c2ccccc2)N(c2ccccc2)C1=O | inactive
O=C(O)c1ccc(S(=O)(=O)N(Cl)Cl)cc1 | inactive
O=C(Cl)c1cccc(C(=O)Cl)c1 | inactive
Nc1ccc(Cl)cc1Cl | inactive
CCCCCCCCC | inactive
COc1ccc(Cl)cc1C(=O)NCCc1ccc(S(=O)(=O)NC(=O)NC2CCCCC2)cc1 | inactive
CC[N+](CC)(CC(=O)Nc1c(C)cccc1C)Cc1ccccc1 | inactive
CCCCOCCO | inactive
CC(=O)Oc1ccc(C(c2ccc(OC(C)=O)cc2)c2ccccn2)cc1 | inactive
C=C(C)C(=O)OCCCCCC | inactive
CC(=O)[C@H]1CC[C@H]2[C@@H]3CC=C4C[C@@H](O)CC[C@]4(C)[C@H]3CC[C@]12C | inactive
COc1cc(OC)c(C(=O)CCCN2CCCC2)c(OC)c1 | inactive
C[C@H]1C[C@@H]2[C@H]([C@@H](O)C[C@@]3(C)[C@H]2CC[C@]3(O)C(=O)CO)[C@@]2(C)C=CC(=O)C=C12 | inactive
O=C(Oc1ccccc1)c1ccccc1O | inactive
O=C1NC(=O)c2ccccc21 | inactive
Nc1cccc(N)c1 | inactive

Structure (SMILES) | Potency
Cc1ccccc1C=O | inactive
C[C@]12CC[C@@H]3c4ccc(O)cc4CC[C@H]3[C@@H]1C[C@@H](O)[C@@H]2O | inactive
C=CCNC(N)=S | inactive
CCCCOCCOCCO | inactive
CCCCCCC(C)O (stereo not given) | inactive
CCCOC(=O)c1cc(O)c(O)c(O)c1 | inactive
CC1=C(C)S(=O)(=O)CCS1(=O)=O | inactive
O=C(O)CCCCC(=O)O | inactive
ClC/C=C/CCl | inactive
Cc1cc(Cc2cc(C)cc(C(C)(C)C)c2O)c(O)c(C(C)(C)C)c1 | 13.8 µM (active) and 13.7 µM (active)
CC(C)=CCC/C(C)=C/C=O | inactive
Cc1nnc(NS(=O)(=O)c2ccc(N)cc2)s1 | inactive
COC(=O)CCC(=O)OC | inactive
O=C(O)C1=NN(c2ccc(S(=O)(=O)O)cc2)C(=O)C1 | inactive
CCCCCCCC(=O)O | inactive
O=c1[nH]c(=O)n([C@H]2C[C@H](O)[C@@H](CO)O2)cc1Br | inactive
Cc1c(N(C)CS(=O)(=O)O)c(=O)n(-c2ccccc2)n1C | inactive
COCC(C)O (stereo not given) | inactive
O=Nc1ccc(O)cc1 | inactive
CC(=O)c1nccs1 | inactive
